D1 ag = human D1 receptor agonism; P21728; HEK293 T-REx D1 cells, calcium flux, agonist mode; activation, % at 2 µM; 1% of 360,000 active
Target sequence (P21728 whole entry, looked up): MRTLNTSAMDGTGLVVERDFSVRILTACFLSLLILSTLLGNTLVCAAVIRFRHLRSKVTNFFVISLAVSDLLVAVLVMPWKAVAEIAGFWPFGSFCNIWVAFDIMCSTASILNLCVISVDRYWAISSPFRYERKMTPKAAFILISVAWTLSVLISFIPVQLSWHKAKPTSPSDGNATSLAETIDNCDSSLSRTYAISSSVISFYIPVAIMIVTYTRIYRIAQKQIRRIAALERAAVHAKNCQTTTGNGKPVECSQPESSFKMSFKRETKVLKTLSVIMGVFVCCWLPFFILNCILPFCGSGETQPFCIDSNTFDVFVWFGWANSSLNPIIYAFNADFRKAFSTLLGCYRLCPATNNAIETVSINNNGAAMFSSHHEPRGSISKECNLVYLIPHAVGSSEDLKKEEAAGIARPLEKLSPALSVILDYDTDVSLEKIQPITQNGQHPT
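Tetracycline-induced HEK293 TREx D1 cells, force-coupled to calcium signalling, were dye-loaded with a no-wash calcium kit. Compound was pin-added after a 10 s baseline. Fluorescence was read kinetically at 1 cycle/s for 180 s, with calcium rises flagged as agonism.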
D1 antagonist = blocks dopamine activation of the human D1 receptor | activity change, negative = inhibition, % at 10 µM | AID 504652 | P21728 | HEK293 TREx D1 cells, calcium flux, dopamine EC80; active compounds read low | 3.2% of 360,000 active; in the data active = activity change below about -30%
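Allosteric or orthosteric antagonism assessed as attenuation of the calcium response to EC80 dopamine, added 180 s after compound, in induced HEK293 Trex D1 cells loaded with no-wash calcium dye.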
D1 potentiator = human D1 dopamine receptor positive modulation. HEK293 TREx D1 cells, calcium flux, dopamine EC20 potentiation. potentiation, % at 10 µM. 0.036% of 360,000 active; in the data active = potentiation above about 30%
TRHR PAM = TRH receptor (human) allosteric enhancement. TRHR cells, fluo-8 calcium fluorescence, EC20 TRH enhancement. enhancement, % at 2 µM. 0.66% of 360,000 active. AID 493056; in the data active = enhancement above about 30%
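TRHR-expressing cells loaded with fluo-8 calcium dye were read kinetically (ex 480/em 530) during compound addition, then stimulated with an EC20 of TRH (10 nM final). Enhancement of the Gq-mediated intracellular calcium response was scored.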
TRHR ag = TRH receptor (human) agonism | TRHR cells, calcium flux fluo-8, FDSS agonist mode | activation, % at 2 µM | 0.18% of 360,000 active | AID 493084
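TRHR-expressing cells, plated overnight in medium with 10% serum, were loaded with fluo-8 calcium dye at room temperature. After a 10 s baseline, library compound was pin-added and calcium release was recorded kinetically (ex 480/em 530) as agonist response.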
Numbers stand for hits. This is a sample that favours compounds with a hit; in the whole collection about 4.6% have one here. Rule as the data show it, unless noted: active = activation above about 30%; inactive = the rest.

How did O=C(Nc1cccc2ccccc12)N(CCO)C1CCS(=O)(=O)C1 (stereo not given) do in these assays?
D1 ag: inactive; D1 antagonist: -71; D1 potentiator: inactive; TRHR PAM: inactive; TRHR ag: inactive

What do the screens show for `CCOC(=O)c1cccc(NC(=O)c2cc3c(=O)n(C)c4ccccc4c3n2C)c1`?
D1 ag: inactive; D1 antagonist: inactive; D1 potentiator: inactive; TRHR PAM: inactive; TRHR ag: inactive

How did CCc1ccccc1NC(=O)N1CC(CC)Oc2ccc(Cl)cc21 (stereo not given) do in these assays?
D1 ag: inactive; D1 antagonist: inactive; D1 potentiator: inactive; TRHR PAM: inactive; TRHR ag: inactive

How did Cc1cc(-n2c(SCC(=O)NCc3cccs3)nc3n[nH]c(C)c3c2=N)ccc1Cl do in these assays?
D1 ag: inactive; D1 antagonist: -42.0; D1 potentiator: inactive; TRHR PAM: inactive; TRHR ag: inactive

Results for CCOC(=O)C1CCCN(c2c(N3CCN(c4ccccn4)CC3)c(=O)c2=O)C1 (stereo not given) ?
D1 ag: inactive; D1 antagonist: -51.6; D1 potentiator: inactive; TRHR PAM: inactive; TRHR ag: inactive

How did CCCCOc1cccc(C(=O)N(Cc2cccs2)c2ccc(OC)cc2)c1 do in these assays?
D1 ag: inactive; D1 antagonist: inactive; D1 potentiator: inactive; TRHR PAM: inactive; TRHR ag: inactive

How did Cc1ccccc1-c1noc(-c2ccccc2OCC(=O)Nc2ccccc2[N+](=O)[O-])n1 do in these assays?
D1 ag: inactive; D1 antagonist: -63; D1 potentiator: inactive; TRHR PAM: inactive; TRHR ag: inactive

Results for Cc1ccc(O)c(-c2[nH]ncc2C(=O)c2ccc(Cl)cc2)c1 ?
D1 ag: inactive; D1 antagonist: -34; D1 potentiator: inactive; TRHR PAM: inactive; TRHR ag: inactive

What do the screens show for `COc1ccccc1NC(=O)C1=C(C)Nc2nc3ccccc3n2C1c1cccc(Br)c1` (stereo not given)?
D1 ag: inactive; D1 antagonist: inactive; D1 potentiator: inactive; TRHR PAM: inactive; TRHR ag: inactive

What do the screens show for `CCOc1ccc(C(=O)NCc2ccc3c(c2)CCN3C(=O)c2ccc(C)cc2)cc1OCC`?
D1 ag: inactive; D1 antagonist: -66.1; D1 potentiator: inactive; TRHR PAM: inactive; TRHR ag: inactive

Results for O=c1[nH][nH]c(-c2ccccc2)c1C=Nc1ccc(Cl)cc1 ?
D1 ag: inactive; D1 antagonist: inactive; D1 potentiator: inactive; TRHR PAM: inactive; TRHR ag: inactive

How did O=C1NCCNC1(c1c[nH]c2ccccc12)C(F)(F)F (stereo not given) do in these assays?
D1 ag: inactive; D1 antagonist: inactive; D1 potentiator: inactive; TRHR PAM: inactive; TRHR ag: inactive

How did COCC1CCN(Cc2cn(Cc3ccccc3)nc2-c2cc3ccccc3o2)CC1 do in these assays?
D1 ag: 39; D1 antagonist: inactive; D1 potentiator: inactive; TRHR PAM: inactive; TRHR ag: inactive

What do the screens show for `Cc1cccc(NC(=S)NCCc2ccc3c(c2)OCCO3)c1C`?
D1 ag: inactive; D1 antagonist: -46; D1 potentiator: inactive; TRHR PAM: inactive; TRHR ag: inactive

What do the screens show for `CCOC(=O)c1nn(-c2ccc(C)cc2)c(=O)c2c(N)scc12`?
D1 ag: inactive; D1 antagonist: inactive; D1 potentiator: inactive; TRHR PAM: inactive; TRHR ag: inactive

Results for COc1cc(/C=C2\COC/C(=C\c3ccc(O)c(OC)c3)C2=O)ccc1O ?
D1 ag: inactive; D1 antagonist: inactive; D1 potentiator: inactive; TRHR PAM: inactive; TRHR ag: inactive

How did O=C(CSc1ccc(-c2ccc(Cl)cc2)nn1)Nc1ccc2c(c1)OCCO2 do in these assays?
D1 ag: inactive; D1 antagonist: -31; D1 potentiator: inactive; TRHR PAM: inactive; TRHR ag: inactive

What do the screens show for `CCOc1ccc(-n2c(SCC(N)=O)nc3sc4c(c3c2=O)CCN(C)C4)cc1`?
D1 ag: inactive; D1 antagonist: inactive; D1 potentiator: inactive; TRHR PAM: inactive; TRHR ag: inactive
